Screens deposited in PubChem BioAssay by National Center for Advancing Translational Sciences (NCATS).
Hits are enriched below; roughly 5.2% of the tested compounds scored in any of these assays.
Tau FP inhib: qHTS for Inhibitors of Tau Fibril Formation, Fluorescence Polarization; K18 P301L tau heparin fibrillization, Alexa594 FP, 6 h; Potency, µM (series often up to 57.7 µM), actives largely listed as inhibitors; hit rate 0.39% among 280,000; AID 1468, 2008; note: nearly all actives have a fitted effect of over 55% in size
Target sequence (P10636 561-689 P618L limits assumed): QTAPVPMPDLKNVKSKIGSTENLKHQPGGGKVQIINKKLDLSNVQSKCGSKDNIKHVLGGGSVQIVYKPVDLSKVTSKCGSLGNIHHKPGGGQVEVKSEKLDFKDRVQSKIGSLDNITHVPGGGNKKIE
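Quantitative HTS format: compounds meet 15 uM recombinant K18 P301L tau and Alexa 594-tau tracer in 100 mM sodium acetate pH 7; 20 uM heparin triggers fibrillization at 37 C over 6 hr; FP gives the signal.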
Sfp PPTase inh: qHTS Assay for Inhibitors of Bacillus subtilis Sfp phosphopantetheinyl transferase (PPTase); Potency, µM, most hits filed as inhibitors; hit rate 3.5% among 310,000; Biochemical Sfp PPTase activity, qHTS; 4'-phosphopantetheinyl transferase ffp (Bacillus subtilis), Q9F4F7;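 note: the enzyme is Sfp with the accession as filed and its product quenches rhodamine fluorescence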
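Fluorescence-quenching assay with 15 nM Sfp, 5 uM rhodamine-CoA and 12.5 uM BHQ-2-labelled ybbR peptide in pH 7.6 Hepes/MgCl2 buffer. Enzyme was pre-incubated with compound for 15 min at room temperature. Rate was taken from the 30-min fluorescence change (525/598 nm).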
Tau ThT inhib: qHTS for Inhibitors of Tau Fibril Formation, Thioflavin T Binding. Microtubule-associated protein tau (Homo sapiens), P10636. recombinant tau K18 P301L, heparin-induced fibrillization, ThT fluorescence. Potency, µM (doses to about 57.4 µM), usual class: inhibitors. hit rate 2.1% among 270,000. AID 1460, 2008; note: nearly all actives have a fitted effect of over 55% in size
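Fibril formation assay: tau K18 P301L at 15 uM with trace Alexa 594 label, heparin inducer 20 uM, pH 7 sodium acetate buffer, 37 C for 6 hr; endpoint ThT signal.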
FBPA coupling cs: qHTS Assay for Inhibitors of Fructose-1,6-bisphosphate Aldolase from Giardia Lamblia: Coupling assay counterscreen | activity change, negative = inhibition, % at 58.2 µM, hits read low | AID 2472, 2010 | coupling enzyme system counterscreen, AmpLite Red fluorescence | hit rate 0.67% among 290,000; in the data active = activity change below about -30%
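Final compound at 57.5 uM, incubated 10 min at RT with coupling enzyme reagent (glyceraldehyde-3-phosphate), then 20 min with substrate and AmpLite Red detection. Fluorescence read at 525/598 nm; tests interference with the coupling assay, not aldolase inhibition.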
Tau fluor counter: Counterscreen qHTS for Inhibitors of Tau Fibril Formation, Fluorescence Polarization | tau K18 P301L Alexa594 fluorescence, heparin fibrillization | Potency, µM (titrated, usually from 57.7 µM) | hit rate 0.93% among 280,000; note: nearly all actives have a fitted effect of over 55% in size
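Human tau K18 P301L (15 uM unlabeled, 0.24 uM Alexa 594-labeled) in 100 mM sodium acetate pH 7 with 20 uM heparin, 6 hr at 37 C. ThT 30 uM added, 1 hr ambient; Alexa 594 FP and total fluorescence read at 555/632 nm.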
Of the large screens only hits and unclear results are named; the others gave an inactive call; [ ] = another dose, or the depositor's remark. Unless noted, calls come from the whole dose curve; as a rule, active = well fitted curve in the direction sought with a large enough effect; inconclusive = small, poorly fitted or top-dose-only effect, or another doubt; inactive = no such curve, though single readings can be large; an effect the other way counts as inactive or inconclusive.

N#Cc1c(-c2ccccc2)[nH]c(=S)[nH]c1=O	Sfp PPTase inh 50µM
O=c1[nH]c2cc3c(cc2cc1CN(Cc1cccnc1)Cc1nnnn1Cc1ccco1)OCCO3	Sfp PPTase inh 16µM
Cc1sc2nc3ccc(NCc4ccco4)nn3c(=O)c2c1C	Sfp PPTase inh 32µM, Tau ThT inhib inconclusive
OC/C=C/c1ccccc1	none (no result: Tau FP inhib, Tau ThT inhib, FBPA coupling cs, Tau fluor counter)
COc1ccc(C2=NN(CC(=O)NCCc3ccccc3)C(=O)CC2)cc1	none (no result: Sfp PPTase inh, FBPA coupling cs)
CC(C)=NOC[C@@H](O)COCc1ccco1	none
COC(=O)c1ccc(CSc2n[nH]c(C)n2)o1	none
O=C(c1ccccc1F)N(Cc1cccnc1)Cc1cc2cc3c(cc2[nH]c1=O)OCCO3	none
COc1ccc(/C=N/c2oc(-c3ccccc3)cc2C#N)cc1OC	Sfp PPTase inh 79µM
CCc1ccccc1NC(=O)N1CC(CC)Oc2ccc(Cl)cc21 (stereo not drawn)	none (no result: Sfp PPTase inh, FBPA coupling cs)
Cc1ccc(/C=C/C(=O)Nc2sc3c(c2C#N)CCCC3)o1	Sfp PPTase inh 40µM
O=C(CSc1nc(-c2cccs2)nc2cc(=O)[nH]n12)Nc1cccc(C(F)(F)F)c1	Tau ThT inhib inconclusive (no result: Sfp PPTase inh, FBPA coupling cs)
CC1CCN(S(=O)(=O)c2ccc3c(c2)c(=O)c(C(=O)N2CCN(c4cccc(Cl)c4)CC2)cn3C)CC1	none (no result: Sfp PPTase inh, FBPA coupling cs)
N#CCc1ccc(NC(=O)/C=C/c2ccc([N+](=O)[O-])o2)cc1	Tau FP inhib inconclusive, Sfp PPTase inh inconclusive, Tau ThT inhib 11µM
Cc1cc(Cl)ccc1OCC(=O)OCC(=O)Nc1ccc(F)c([N+](=O)[O-])c1	Tau FP inhib inconclusive, Tau ThT inhib inconclusive, Tau fluor counter 11µM[quencher]
COc1ccc(NC(=S)NNC(=O)COc2ccc(Cl)cc2Cl)cc1	none
Cc1ccc(NC2c3ncccc3C(=O)N2c2ccccc2C)cc1C (stereo not drawn)	Sfp PPTase inh 45µM, Tau ThT inhib inconclusive
Cc1cccc(C(=O)Nc2nnc(SCc3cc(=O)n4cccc(C)c4n3)s2)c1	none (no result: Sfp PPTase inh, FBPA coupling cs)
Cc1ccc(N2C(=O)/C(=C/c3ccco3)SC2=S)cc1	Sfp PPTase inh inconclusive, Tau ThT inhib inconclusive
Cc1ccc(N2C(=O)CSC23C(=O)N(CC(=O)Nc2ccc(C)cc2C)c2ccccc23)cc1 (stereo not drawn)	none (no result: Sfp PPTase inh, FBPA coupling cs)
NS(=O)(=O)c1ccc(N/N=C/c2ccc(C(=O)O)cc2)c([N+](=O)[O-])c1	Sfp PPTase inh inconclusive, Tau ThT inhib 11µM
O=C(O)c1ccc(-c2ccc(/C=c3/sc4nc5ccccc5n4c3=O)o2)cc1Cl	Sfp PPTase inh 50.1µM (no result: Tau FP inhib, Tau ThT inhib, Tau fluor counter)
O=C(COC(=O)CCC(=O)c1ccc(Cl)cc1)NCc1ccco1	Sfp PPTase inh 14µM
CCOc1ccc(N=C2NC(=O)S/C2=C\c2ccc(Cl)cc2)cc1	Tau ThT inhib inconclusive
CC(=O)N1[C@H](C)C=C[C@]1(Cc1ccccc1)C(=O)NCc1cc(F)cc(C(F)(F)F)c1	none
O=C(N/N=C/c1ccc(O)c(O)c1)c1ccc(CSc2cccc3cccnc23)cc1	Tau ThT inhib inconclusive, Tau fluor counter 22µM[quencher]
Cn1ncc([N+](=O)[O-])c1C(=O)N/N=C/c1cccc([N+](=O)[O-])c1	FBPA coupling cs -35
Cc1ccc(-c2nnc(Nc3ccc(S(N)(=O)=O)cc3)c3ccccc23)cc1S(=O)(=O)N1CCCCC1	Tau FP inhib inconclusive (no result: Sfp PPTase inh, FBPA coupling cs)
CC(C)OCCCNC(=O)CN1C(=O)c2cccnc2Sc2ccccc21	none (no result: Sfp PPTase inh, FBPA coupling cs)
Clc1ccc(OCc2nn3c(-c4ccco4)nnc3s2)c(Cl)c1	Sfp PPTase inh 18µM
CCCn1cc(S(=O)(=O)c2cccc(Cl)c2)c(=O)c2cc(F)c(N3CCCC3)cc21	none (no result: Sfp PPTase inh, FBPA coupling cs)
O=C(NCC(c1cccnc1)N1CCN(Cc2ccccc2)CC1)C(=O)Nc1cccc(Cl)c1 (stereo not drawn)	Tau FP inhib inconclusive (no result: Sfp PPTase inh, FBPA coupling cs)
